Laboratory results published in PubChem BioAssay (Tox21).
Records with an inconclusive call do not appear. A number with no mark means an inactive call. Active and inactive are the calls of the source. The call rests on the fitted dose curve; in most records, active means well fitted cell-killing curve with a large enough effect in the repeat runs; inconclusive means weak or mixed curves, or effect the other way; inactive means flat fitted curve, though single readings scatter.
On the % scale 0 is the no-effect control and ±100 the full control effect; potency means the concentration at half of the fitted maximal effect.

Experiment: cAMP Responsive Elements (CRE) small molecule antagonists, cell-based qHTS assay: qHTS cell viability counter screen (AID 2060913); further: nearly all actives have a fitted effect of over 40% in size
Conditions: CRE-bla HEK293T viability, CellTiter-Glo luminescence, 5 h; series mostly up to 92.4 µM; viability change, negative = cytotoxic: at the top concentration
Summary of the method: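 CRE-bla HEK293T cells (2,000/well, 18 h) given compound plus NKH477 0.25 uM final for 3 h at 37C; viability counter-screen by CellTiter-Glo luminescence in same wells after 30 min.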
In the case of CCCN(CCc1cccs1)[C@H]1CCc2c(O)cccc2C1, the “viability change, negative = cytotoxic” value is reported as -4.7% [at 42.5 µM].
With O=C1NC(c2ccccc2)(c2ccccc2)C(=O)N1COP(=O)(O)O the “viability change, negative = cytotoxic” value was 1.35% [at 42.5 µM].
In the case of O=C(O)c1ccc(CO)o1, the “viability change, negative = cytotoxic” value is reported as 2.45%.
Work on CC(NN)c1ccccc1 (stereo not given) yielded a viability change, negative = cytotoxic of -0.733% [at 18.9 µM].
For NCCNCCO, the “viability change, negative = cytotoxic” value was -8.5%.
For CC(C)=CCCC(C)CCOC(=O)C(C)C (stereo not given), the “viability change, negative = cytotoxic” value was 1.89%.
In the case of COc1cc(/C=C/C(N)=O)cc(OC)c1OC, the “viability change, negative = cytotoxic” value is reported as 2.08% [at 42.5 µM].
In the case of CCn1c2ccccc2c2ccccc21, the “viability change, negative = cytotoxic” value is reported as -5.35%.
In the case of Oc1c(I)cc(I)c2cccnc12, the “viability change, negative = cytotoxic” value is reported as 2.5% [at 42.5 µM].
In the case of CCC(O)C(C)(C)C (stereo not given), the “viability change, negative = cytotoxic” value is reported as -7.99%.
For c1cc(-c2ccncc2)ccn1, the Potency was “inactive”.
With CC(C)CC(C)(N)C#N (stereo not given) the “viability change, negative = cytotoxic” value was -8.44%.
In the case of COc1ccc2nc(NC(=O)Nc3ccccc3)sc2c1, the “viability change, negative = cytotoxic” value is reported as -8.66% [at 42.5 µM].
In the case of Nc1ccc([N+](=O)[O-])cc1O, the “viability change, negative = cytotoxic” value is reported as 16.8%.
In the case of COc1nc(N)nc2nc[nH]c12, the “viability change, negative = cytotoxic” value is reported as 14.2%.
In the case of CC(C)=CCC/C(C)=C/CC/C(C)=C/CO, the “viability change, negative = cytotoxic” value is reported as 1.52%.
In the case of COc1cc(C(=O)NCc2ccc(OCCN(C)C)cc2)cc(OC)c1OC, the “viability change, negative = cytotoxic” value is reported as -1.18% [at 42.5 µM].
In the case of C=CC(=O)N1CCOCC1, the “viability change, negative = cytotoxic” value is reported as -5.76%.
In the case of CCCCC(=O)O[C@]1(C(=O)CO)CC[C@H]2[C@@H]3CCC4=CC(=O)CC[C@]4(C)[C@H]3[C@@H](O)C[C@@]21C, the “viability change, negative = cytotoxic” value is reported as 5.12% [at 42.5 µM].
With OCC(CO)(CO)COCC(CO)(CO)CO the “viability change, negative = cytotoxic” value was -1.69%.
For CCCCCOC(C)=O, the Potency was “inactive”.
With COc1ccc(OC)c(NC(=O)CC(C)=O)c1 the “viability change, negative = cytotoxic” value was 4.24%.
With Cc1cccc(OCC(O)CNC(C)(C)C)c1C (stereo not given) the “viability change, negative = cytotoxic” value was 10.6% [at 42.5 µM].
With O=c1[nH]c(=O)n([C@H]2C[C@H](O)[C@@H](CO)O2)cc1F the “viability change, negative = cytotoxic” value was -9.84% [at 42.5 µM].
In the case of CC(C)CCCC(C)CCO (stereo not given), the “viability change, negative = cytotoxic” value is reported as 6.16%.
With CCCCCCN the “viability change, negative = cytotoxic” value was 0.341%.
With CN1CCN(C2=Nc3ccccc3Sc3ccc(Cl)cc32)CC1 the “viability change, negative = cytotoxic” value was 0.118% [at 42.5 µM].
For CC(S)C(C)S (stereo not given), the “viability change, negative = cytotoxic” value was -3.16%.
With Cc1cccc(N(C)C(=S)Oc2ccc3c(c2)C2CCC3C2)c1 (stereo not given) the “viability change, negative = cytotoxic” value was -10.3% [at 42.5 µM].
For OC1(c2ccc(Cl)c(C(F)(F)F)c2)CCN(CCCC(c2ccc(F)cc2)c2ccc(F)cc2)CC1, the Potency was 29.8 µM (active).
With CC(C)(C)C1=CC(=O)C=C(C(C)(C)C)C1=O the “viability change, negative = cytotoxic” value was -3.69%.
With CC(=O)Nc1ccc(S(=O)(=O)Nc2ccc([N+](=O)[O-])cc2)cc1 the “viability change, negative = cytotoxic” value was 3.57% [at 42.5 µM].
Molecule O=c1oc2c(O)c(O)cc3c(=O)oc4c(O)c(O)cc1c4c23 has a viability change, negative = cytotoxic of 2.4% [at 18.9 µM].
In the case of Cc1ccnc(NS(=O)(=O)c2ccc(N)cc2)n1, the “viability change, negative = cytotoxic” value is reported as 1.17% [at 42.5 µM].
For O=S(c1cc(Cl)cc(Cl)c1O)c1cc(Cl)cc(Cl)c1O, the “viability change, negative = cytotoxic” value was 1.02% [at 42.5 µM].
For C/C=C\C/C=C/CCCCCCCCOC(C)=O, the “viability change, negative = cytotoxic” value was 4.05%.
With CCN1CCc2nc(N)oc2CC1 the “viability change, negative = cytotoxic” value was 0.0873% [at 42.5 µM].
With CCC/C=C(\C=O)CC the “viability change, negative = cytotoxic” value was 0.0408%.
With NNc1nc(-c2ccc([N+](=O)[O-])cc2)cs1 the “viability change, negative = cytotoxic” value was -6.32%.
In the case of CCOC(=O)COc1cc(-n2ncc(C(F)(F)F)c(C)c2=O)c(F)cc1Cl, the “viability change, negative = cytotoxic” value is reported as 0.109%.
